{
  "source": "the supplement of paper PMC10849652",
  "note": "The full data set covers some 7,900 targets. This sample favours those with a hit. About 0.6% of all pairs of compound and target were hits. Values without a mark were called inactive.",
  "data": [
    {"compound": "C[C@H](Nc1ncnc2nc[nH]c12)c1cc2cccc(Cl)c2c(=O)n1-c1ccccc1 [duvelisib]", "experiment": "log2 fold change, soluble protein after heating vs DMSO (PISA); higher = thermal stabilisation; K562 cells, 10 uM, 30 min; active = over 0.2 and 3.5 SD of the protein, either way, in both replicates (recomputed)", "method_in_brief": "(§1)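 K562 cells at 2×10^6 cells/mL were treated for 30 min with 10 μM compound, and aliquots were heated for 3 min over 48°C-58°C before pooling. Extraction used PBS with 0.5% NP-40 at 4°C, and soluble protein was the supernatant after 21,000xg for 90 min, measured by TMTpro 16plex LC-MS/MS with channel sums equalised. Thermal stability values, relative to control samples and from duplicates, are log2 fold changes.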", "values": [
      {"target": "EZH2 isoform 2 (UniProt Q15910)", "log2 fold change": -0.112},
      {"target": "EHBP1L1 (UniProt Q8N3D4)", "log2 fold change": 0.139},
      {"target": "DDX5 (UniProt P17844)", "log2 fold change": 0.041},
      {"target": "FAM177A1 isoform 2 (UniProt Q8N128)", "log2 fold change": 0.012},
      {"target": "EXOC4 (UniProt Q96A65)", "log2 fold change": -0.028},
      {"target": "E2F4 (UniProt Q16254)", "log2 fold change": 0.027},
      {"target": "DNAH10 (UniProt Q8IVF4)", "sequence (Q8IVF4 whole entry, looked up)": "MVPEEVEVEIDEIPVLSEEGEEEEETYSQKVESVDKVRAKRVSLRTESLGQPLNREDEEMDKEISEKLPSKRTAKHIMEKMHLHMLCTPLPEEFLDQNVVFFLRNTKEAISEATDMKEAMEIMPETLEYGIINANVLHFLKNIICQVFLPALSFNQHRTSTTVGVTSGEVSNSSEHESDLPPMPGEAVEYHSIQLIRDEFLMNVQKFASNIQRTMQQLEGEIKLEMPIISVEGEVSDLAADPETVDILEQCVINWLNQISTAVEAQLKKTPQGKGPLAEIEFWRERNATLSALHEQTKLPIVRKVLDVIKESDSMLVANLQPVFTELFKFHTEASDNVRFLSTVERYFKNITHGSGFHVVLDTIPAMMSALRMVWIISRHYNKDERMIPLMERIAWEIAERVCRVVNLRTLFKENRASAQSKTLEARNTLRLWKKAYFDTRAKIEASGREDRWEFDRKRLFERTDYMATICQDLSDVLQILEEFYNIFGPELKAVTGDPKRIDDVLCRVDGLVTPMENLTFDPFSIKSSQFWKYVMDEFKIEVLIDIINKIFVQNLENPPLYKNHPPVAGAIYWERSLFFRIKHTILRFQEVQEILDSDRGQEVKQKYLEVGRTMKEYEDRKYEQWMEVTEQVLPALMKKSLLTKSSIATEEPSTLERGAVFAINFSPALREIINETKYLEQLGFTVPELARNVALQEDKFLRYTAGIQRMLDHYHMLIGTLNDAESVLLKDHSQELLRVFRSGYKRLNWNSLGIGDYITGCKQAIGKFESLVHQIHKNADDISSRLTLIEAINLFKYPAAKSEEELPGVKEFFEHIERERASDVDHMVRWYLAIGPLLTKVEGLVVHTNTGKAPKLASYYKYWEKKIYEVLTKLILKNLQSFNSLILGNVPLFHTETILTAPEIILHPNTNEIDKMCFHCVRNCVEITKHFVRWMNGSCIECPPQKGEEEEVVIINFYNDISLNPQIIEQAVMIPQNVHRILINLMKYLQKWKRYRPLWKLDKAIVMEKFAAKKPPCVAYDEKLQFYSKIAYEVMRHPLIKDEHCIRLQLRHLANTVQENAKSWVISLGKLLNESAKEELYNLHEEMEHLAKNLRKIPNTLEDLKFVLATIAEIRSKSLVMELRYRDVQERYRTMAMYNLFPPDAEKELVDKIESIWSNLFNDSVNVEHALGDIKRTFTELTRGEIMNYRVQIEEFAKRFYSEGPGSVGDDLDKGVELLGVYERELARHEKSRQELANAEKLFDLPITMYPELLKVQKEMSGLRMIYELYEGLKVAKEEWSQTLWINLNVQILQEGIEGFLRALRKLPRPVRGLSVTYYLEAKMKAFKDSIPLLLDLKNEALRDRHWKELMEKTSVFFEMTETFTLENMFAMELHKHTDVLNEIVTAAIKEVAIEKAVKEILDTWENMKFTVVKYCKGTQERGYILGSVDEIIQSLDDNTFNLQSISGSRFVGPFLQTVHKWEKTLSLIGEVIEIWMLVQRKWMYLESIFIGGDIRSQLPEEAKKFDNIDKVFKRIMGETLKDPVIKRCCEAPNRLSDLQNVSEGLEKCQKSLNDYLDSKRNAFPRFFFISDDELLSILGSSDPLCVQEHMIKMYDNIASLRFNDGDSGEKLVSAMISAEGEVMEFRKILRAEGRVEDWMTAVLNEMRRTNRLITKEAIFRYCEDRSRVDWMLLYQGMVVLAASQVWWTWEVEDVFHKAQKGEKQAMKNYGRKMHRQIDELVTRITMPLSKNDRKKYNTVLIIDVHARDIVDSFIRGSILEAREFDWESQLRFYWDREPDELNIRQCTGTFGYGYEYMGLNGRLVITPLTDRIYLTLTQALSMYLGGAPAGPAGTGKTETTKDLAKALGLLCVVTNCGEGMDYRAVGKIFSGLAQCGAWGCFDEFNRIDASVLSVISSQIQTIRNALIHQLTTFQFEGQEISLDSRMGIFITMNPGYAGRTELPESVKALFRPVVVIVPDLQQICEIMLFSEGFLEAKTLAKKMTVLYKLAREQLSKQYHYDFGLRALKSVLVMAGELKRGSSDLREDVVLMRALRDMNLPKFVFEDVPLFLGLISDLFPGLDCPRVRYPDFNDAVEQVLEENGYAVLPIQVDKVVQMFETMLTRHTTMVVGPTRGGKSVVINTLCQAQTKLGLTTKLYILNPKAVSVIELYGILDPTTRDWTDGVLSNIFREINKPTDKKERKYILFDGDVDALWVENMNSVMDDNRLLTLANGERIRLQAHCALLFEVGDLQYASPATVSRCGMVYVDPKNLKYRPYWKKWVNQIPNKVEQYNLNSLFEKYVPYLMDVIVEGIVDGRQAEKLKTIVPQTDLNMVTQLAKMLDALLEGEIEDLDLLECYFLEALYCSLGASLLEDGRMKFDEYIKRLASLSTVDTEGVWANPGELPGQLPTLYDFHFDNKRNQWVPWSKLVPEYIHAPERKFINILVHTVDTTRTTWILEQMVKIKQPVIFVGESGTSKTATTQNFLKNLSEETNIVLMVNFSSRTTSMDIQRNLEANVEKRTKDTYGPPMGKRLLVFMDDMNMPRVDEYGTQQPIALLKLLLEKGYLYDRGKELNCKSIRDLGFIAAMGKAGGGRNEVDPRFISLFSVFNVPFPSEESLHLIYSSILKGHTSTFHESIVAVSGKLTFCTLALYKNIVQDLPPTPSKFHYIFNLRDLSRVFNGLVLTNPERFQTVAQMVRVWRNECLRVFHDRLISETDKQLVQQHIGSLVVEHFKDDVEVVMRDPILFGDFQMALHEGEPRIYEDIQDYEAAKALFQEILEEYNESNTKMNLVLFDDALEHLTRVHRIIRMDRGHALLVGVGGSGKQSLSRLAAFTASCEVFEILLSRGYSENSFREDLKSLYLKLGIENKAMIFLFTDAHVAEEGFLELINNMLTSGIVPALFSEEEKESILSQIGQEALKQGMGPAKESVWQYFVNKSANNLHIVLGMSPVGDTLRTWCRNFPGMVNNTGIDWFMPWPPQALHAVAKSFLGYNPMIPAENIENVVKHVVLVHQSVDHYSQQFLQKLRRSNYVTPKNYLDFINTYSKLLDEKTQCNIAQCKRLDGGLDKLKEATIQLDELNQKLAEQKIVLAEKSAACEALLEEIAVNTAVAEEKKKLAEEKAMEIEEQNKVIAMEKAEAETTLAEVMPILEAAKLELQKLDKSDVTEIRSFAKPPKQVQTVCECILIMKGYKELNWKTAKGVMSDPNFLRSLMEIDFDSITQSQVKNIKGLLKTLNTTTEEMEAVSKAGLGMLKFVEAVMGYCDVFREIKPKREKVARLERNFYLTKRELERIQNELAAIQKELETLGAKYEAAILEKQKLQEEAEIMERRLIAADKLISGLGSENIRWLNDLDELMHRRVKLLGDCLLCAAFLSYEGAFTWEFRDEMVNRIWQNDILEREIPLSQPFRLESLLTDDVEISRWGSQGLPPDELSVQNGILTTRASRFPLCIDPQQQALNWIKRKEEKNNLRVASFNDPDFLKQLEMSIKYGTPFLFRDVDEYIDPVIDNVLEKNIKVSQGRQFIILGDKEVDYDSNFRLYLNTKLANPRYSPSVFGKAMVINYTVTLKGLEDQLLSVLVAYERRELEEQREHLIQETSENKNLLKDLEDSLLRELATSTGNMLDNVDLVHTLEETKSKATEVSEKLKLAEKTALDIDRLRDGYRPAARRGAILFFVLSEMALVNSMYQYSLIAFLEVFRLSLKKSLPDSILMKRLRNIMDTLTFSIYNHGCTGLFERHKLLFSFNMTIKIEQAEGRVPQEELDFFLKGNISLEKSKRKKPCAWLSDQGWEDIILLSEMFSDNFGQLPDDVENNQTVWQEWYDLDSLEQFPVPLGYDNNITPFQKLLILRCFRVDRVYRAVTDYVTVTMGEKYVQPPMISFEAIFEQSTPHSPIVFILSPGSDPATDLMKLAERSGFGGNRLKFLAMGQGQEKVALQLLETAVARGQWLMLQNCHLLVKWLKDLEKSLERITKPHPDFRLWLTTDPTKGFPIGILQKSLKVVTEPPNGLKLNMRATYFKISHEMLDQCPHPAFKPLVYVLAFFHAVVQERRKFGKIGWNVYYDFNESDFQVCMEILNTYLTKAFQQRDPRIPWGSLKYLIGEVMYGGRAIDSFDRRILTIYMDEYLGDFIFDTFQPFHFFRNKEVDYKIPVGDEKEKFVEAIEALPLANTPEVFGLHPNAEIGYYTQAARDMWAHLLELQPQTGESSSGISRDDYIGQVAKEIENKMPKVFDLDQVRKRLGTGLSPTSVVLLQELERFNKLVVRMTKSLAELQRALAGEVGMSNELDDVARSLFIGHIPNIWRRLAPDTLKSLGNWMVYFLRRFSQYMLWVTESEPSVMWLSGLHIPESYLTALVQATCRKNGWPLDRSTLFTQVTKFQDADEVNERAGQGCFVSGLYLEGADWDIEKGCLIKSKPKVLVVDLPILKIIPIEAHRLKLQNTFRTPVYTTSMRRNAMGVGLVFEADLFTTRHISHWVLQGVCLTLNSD", "log2 fold change": 0.077},
      {"target": "DSN1 (UniProt Q9H410)", "log2 fold change": 0.098},
      {"target": "DNM2 isoform 4 (UniProt P50570)", "log2 fold change": 0.159},
      {"target": "CWF19L2 (UniProt Q2TBE0)", "log2 fold change": -0.1},
      {"target": "DDOST (UniProt P39656)", "log2 fold change": -0.074},
      {"target": "CTSS (UniProt P25774)", "sequence (P25774 whole entry, looked up)": "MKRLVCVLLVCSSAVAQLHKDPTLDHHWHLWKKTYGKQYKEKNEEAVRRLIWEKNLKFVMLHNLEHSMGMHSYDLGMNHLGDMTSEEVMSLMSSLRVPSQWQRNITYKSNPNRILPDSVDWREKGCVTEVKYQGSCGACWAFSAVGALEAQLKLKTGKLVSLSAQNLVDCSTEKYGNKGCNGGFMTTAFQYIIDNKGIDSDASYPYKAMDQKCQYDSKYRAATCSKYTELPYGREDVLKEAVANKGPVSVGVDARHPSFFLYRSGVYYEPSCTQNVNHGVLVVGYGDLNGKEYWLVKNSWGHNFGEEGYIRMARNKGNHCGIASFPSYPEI", "log2 fold change": 0.01},
      {"target": "DUS3L (UniProt Q96G46)", "log2 fold change": -0.005},
      {"target": "EFL1 (UniProt Q7Z2Z2)", "log2 fold change": 0.002},
      {"target": "EEF1A1 (UniProt P68104)", "log2 fold change": -0.048},
      {"target": "FAM207A (UniProt Q9NSI2)", "sequence (Q9NSI2 whole entry, looked up)": "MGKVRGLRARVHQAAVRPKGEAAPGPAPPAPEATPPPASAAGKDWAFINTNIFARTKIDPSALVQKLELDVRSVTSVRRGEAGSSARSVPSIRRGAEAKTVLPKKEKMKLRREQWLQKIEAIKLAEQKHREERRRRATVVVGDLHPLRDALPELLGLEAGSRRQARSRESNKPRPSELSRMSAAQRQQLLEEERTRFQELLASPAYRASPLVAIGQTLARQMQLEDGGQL", "log2 fold change": 0.128},
      {"target": "DPP8 (UniProt Q6V1X1)", "log2 fold change": 0.025},
      {"target": "DDX27 (UniProt Q96GQ7)", "log2 fold change": -0.145},
      {"target": "DBT (UniProt P11182)", "log2 fold change": 0.04},
      {"target": "FAM241A (UniProt Q8N8J7)", "log2 fold change": -0.016},
      {"target": "CYB561A3 isoform 2 (UniProt Q8NBI2)", "log2 fold change": 0.021},
      {"target": "FAM193B (UniProt Q96PV7)", "log2 fold change": -0.18},
      {"target": "FAM117A (UniProt Q9C073)", "log2 fold change": -0.119},
      {"target": "EHD2 (UniProt Q9NZN4)", "log2 fold change": 0.048},
      {"target": "DAXX (UniProt Q9UER7)", "log2 fold change": -0.001},
      {"target": "DHRS13 (UniProt Q6UX07)", "log2 fold change": -0.013},
      {"target": "CTNNB1 (UniProt P35222)", "log2 fold change": 0.086},
      {"target": "DOCK8 (UniProt Q8NF50)", "log2 fold change": 0.038},
      {"target": "EIF4G3 isoform 3 (UniProt O43432)", "log2 fold change": -0.082},
      {"target": "DCP2 (UniProt Q8IU60)", "log2 fold change": -0.049},
      {"target": "EIF2AK1 (UniProt Q9BQI3)", "log2 fold change": -0.007},
      {"target": "FAF2 (UniProt Q96CS3)", "log2 fold change": 0.031},
      {"target": "ELF1 (UniProt P32519)", "log2 fold change": 0.032},
      {"target": "DNAJC24 (UniProt Q6P3W2)", "log2 fold change": -0.028},
      {"target": "EXOSC10 (UniProt Q01780)", "log2 fold change": 0.09},
      {"target": "DNAH5 (UniProt Q8TE73)", "log2 fold change": 0.117},
      {"target": "ELAC1 (UniProt Q9H777)", "log2 fold change": 0.062},
      {"target": "EIF4E2 (UniProt O60573)", "log2 fold change": 0.037}
    ]},
    {"compound": "Cc1cc(Nc2cc(CN3CCOCC3)c3nc(C)c(Cc4ccc(Cl)cc4F)n3n2)n[nH]1 [gandotinib]", "experiment": "log2 fold change, soluble protein after heating vs DMSO (PISA); higher = thermal stabilisation; K562 cells, 10 uM, 30 min; active = over 0.2 and 3.5 SD of the protein, either way, in both replicates (recomputed)", "method_in_brief": "as §1", "values": [
      {"target": "EHBP1L1 (UniProt Q8N3D4)", "log2 fold change": -0.206},
      {"target": "DDX5 (UniProt P17844)", "log2 fold change": -0.016},
      {"target": "FAM177A1 isoform 2 (UniProt Q8N128)", "log2 fold change": -0.102},
      {"target": "EXOC4 (UniProt Q96A65)", "log2 fold change": -0.068},
      {"target": "E2F4 (UniProt Q16254)", "log2 fold change": -0.034},
      {"target": "DNAH10 (UniProt Q8IVF4)", "log2 fold change": -0.136},
      {"target": "DNM2 isoform 4 (UniProt P50570)", "log2 fold change": 0.126},
      {"target": "CWF19L2 (UniProt Q2TBE0)", "log2 fold change": "0.777 (active)"},
      {"target": "DDOST (UniProt P39656)", "log2 fold change": 0.02},
      {"target": "CTSS (UniProt P25774)", "log2 fold change": 0.018},
      {"target": "DUS3L (UniProt Q96G46)", "log2 fold change": -0.027},
      {"target": "EFL1 (UniProt Q7Z2Z2)", "log2 fold change": -0.056},
      {"target": "FAM207A (UniProt Q9NSI2)", "log2 fold change": -0.039},
      {"target": "DPP8 (UniProt Q6V1X1)", "log2 fold change": -0.038},
      {"target": "DDX27 (UniProt Q96GQ7)", "log2 fold change": 0.073}
    ]}
  ]
}
